Unmarked numbers belong to inactive results.
How the values were obtained:
Assay in all cases: log2 ratio of Biotin-Ahx-Ub-VS probe labelling (fragment/DMSO); higher = less target engagement (more negative = stronger competition), active = hit call of the paper (q ≤ 0.05, log2 ratio ≤ -1)
Settings in all cases: compound concentration: 200 uM; treatment time: 3 h
ALG13 = target: T1, ALG13 (UniProt Q9NP73)
T1 sequence (whole entry): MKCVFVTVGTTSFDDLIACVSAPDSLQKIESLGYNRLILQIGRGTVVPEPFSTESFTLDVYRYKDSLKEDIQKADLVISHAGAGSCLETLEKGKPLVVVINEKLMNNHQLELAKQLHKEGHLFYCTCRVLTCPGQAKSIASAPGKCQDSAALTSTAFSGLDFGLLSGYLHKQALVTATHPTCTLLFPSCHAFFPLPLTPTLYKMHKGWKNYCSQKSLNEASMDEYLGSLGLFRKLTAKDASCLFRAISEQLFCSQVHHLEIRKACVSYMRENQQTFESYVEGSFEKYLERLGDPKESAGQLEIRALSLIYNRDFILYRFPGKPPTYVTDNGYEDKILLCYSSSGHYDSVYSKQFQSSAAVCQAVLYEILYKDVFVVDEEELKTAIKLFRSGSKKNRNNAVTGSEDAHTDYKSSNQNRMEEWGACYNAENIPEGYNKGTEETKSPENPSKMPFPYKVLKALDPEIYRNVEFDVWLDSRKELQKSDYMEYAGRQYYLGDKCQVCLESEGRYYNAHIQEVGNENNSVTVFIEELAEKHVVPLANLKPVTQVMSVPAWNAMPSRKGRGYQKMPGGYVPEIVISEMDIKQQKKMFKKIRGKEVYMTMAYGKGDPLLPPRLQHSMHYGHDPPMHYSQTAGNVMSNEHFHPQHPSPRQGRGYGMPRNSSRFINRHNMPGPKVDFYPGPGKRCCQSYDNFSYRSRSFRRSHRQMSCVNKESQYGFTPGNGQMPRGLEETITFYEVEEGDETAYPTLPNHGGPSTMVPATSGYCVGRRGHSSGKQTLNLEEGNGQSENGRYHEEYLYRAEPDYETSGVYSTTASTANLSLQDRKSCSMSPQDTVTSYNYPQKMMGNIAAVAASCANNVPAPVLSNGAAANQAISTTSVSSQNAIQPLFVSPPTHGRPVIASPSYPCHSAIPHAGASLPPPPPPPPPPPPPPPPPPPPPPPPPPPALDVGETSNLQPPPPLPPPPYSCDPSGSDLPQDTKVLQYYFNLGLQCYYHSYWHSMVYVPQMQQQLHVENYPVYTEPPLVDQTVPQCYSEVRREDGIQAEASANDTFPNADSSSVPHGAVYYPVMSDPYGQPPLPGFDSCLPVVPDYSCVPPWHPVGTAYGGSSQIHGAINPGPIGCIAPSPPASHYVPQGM
How it was run: (§1)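 Average log2 ratios of fragment over vehicle were obtained by unpaired t-test from global-median-normalised Spectronaut label-free quantities. Proteins with ≥2 unique peptides were included. HEK293T lysate (495 µg per sample) was treated in triplicate with fragment at 200 µM or vehicle for 3 h, then with Biotin-Ahx-Ub-VS at 0.5 µM final for 1 h, and labelled DUBs were NeutrAvidin-enriched and run by diaPASEF LC-MS/MS.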

ATXN3 = ATXN3 (UniProt P54252)
ATXN3, sequence (P54252 whole entry): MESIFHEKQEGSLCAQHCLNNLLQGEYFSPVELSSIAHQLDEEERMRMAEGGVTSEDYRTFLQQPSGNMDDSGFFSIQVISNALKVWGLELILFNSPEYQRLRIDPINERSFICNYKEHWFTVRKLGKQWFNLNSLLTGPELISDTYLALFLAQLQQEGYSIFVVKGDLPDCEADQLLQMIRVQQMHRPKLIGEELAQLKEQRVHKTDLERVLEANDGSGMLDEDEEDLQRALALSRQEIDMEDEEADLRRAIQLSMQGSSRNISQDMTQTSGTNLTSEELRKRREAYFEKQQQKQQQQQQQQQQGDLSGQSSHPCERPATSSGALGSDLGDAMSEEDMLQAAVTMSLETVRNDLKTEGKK
How it was run: as §1

BAP1 = target: T2, BAP1 (UniProt Q92560)
T2 sequence (whole entry): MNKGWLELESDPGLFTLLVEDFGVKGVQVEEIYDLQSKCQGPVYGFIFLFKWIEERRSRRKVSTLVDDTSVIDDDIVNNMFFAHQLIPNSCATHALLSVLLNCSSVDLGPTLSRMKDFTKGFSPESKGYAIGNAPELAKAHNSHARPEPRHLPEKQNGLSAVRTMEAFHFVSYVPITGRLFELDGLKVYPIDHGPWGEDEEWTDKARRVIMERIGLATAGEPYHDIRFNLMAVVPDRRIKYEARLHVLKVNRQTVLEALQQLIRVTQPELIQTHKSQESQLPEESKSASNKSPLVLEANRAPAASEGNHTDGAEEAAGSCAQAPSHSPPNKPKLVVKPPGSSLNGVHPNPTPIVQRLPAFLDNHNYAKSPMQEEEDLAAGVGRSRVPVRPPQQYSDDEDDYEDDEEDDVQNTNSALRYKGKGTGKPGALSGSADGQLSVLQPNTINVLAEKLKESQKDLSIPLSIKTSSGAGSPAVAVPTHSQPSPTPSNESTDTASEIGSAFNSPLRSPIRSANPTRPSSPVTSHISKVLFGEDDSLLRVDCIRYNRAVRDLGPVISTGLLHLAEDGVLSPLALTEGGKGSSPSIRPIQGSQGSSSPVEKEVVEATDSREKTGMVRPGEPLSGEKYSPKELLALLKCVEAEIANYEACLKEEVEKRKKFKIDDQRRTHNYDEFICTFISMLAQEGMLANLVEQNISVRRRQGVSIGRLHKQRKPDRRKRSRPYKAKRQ
How it was run: as §1

EIF3F = EIF3F (UniProt O00303)
EIF3F, sequence (O00303 whole entry): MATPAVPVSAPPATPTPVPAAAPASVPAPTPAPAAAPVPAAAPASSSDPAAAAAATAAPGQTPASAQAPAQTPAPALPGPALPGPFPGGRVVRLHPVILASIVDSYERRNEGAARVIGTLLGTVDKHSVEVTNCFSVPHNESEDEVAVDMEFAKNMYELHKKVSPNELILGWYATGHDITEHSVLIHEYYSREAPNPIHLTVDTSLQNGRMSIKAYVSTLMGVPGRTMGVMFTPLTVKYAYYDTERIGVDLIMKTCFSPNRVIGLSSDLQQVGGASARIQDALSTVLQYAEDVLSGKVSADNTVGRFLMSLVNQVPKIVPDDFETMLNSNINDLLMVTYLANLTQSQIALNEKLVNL
How it was run: as §1

EIF3H = EIF3H (UniProt O15372)
EIF3H, sequence (O15372 whole entry): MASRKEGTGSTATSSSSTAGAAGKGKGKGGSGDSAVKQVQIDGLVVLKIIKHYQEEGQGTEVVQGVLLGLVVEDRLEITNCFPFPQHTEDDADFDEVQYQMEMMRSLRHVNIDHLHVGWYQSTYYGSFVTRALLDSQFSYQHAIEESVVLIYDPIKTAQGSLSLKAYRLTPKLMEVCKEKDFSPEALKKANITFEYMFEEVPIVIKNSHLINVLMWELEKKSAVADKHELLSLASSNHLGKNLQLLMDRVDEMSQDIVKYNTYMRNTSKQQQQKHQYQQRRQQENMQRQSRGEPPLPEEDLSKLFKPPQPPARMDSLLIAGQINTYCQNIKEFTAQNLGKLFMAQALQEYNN
How it was run: as §1

FAM105A = target: T3, FAM105A (UniProt Q9NUU6)
T3 sequence (whole entry): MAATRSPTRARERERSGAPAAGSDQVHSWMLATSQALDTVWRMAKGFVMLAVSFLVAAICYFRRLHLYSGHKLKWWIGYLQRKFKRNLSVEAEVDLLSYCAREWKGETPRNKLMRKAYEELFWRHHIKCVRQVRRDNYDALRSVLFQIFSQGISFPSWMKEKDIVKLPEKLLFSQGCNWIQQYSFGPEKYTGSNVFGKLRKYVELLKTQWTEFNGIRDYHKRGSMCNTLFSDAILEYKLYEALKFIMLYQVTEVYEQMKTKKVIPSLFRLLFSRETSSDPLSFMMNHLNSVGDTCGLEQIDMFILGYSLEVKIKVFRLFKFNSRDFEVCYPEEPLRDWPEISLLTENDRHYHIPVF
How it was run: as §1

OTUB1 = OTUB1 (UniProt Q96FW1)
OTUB1, sequence (Q96FW1 whole entry): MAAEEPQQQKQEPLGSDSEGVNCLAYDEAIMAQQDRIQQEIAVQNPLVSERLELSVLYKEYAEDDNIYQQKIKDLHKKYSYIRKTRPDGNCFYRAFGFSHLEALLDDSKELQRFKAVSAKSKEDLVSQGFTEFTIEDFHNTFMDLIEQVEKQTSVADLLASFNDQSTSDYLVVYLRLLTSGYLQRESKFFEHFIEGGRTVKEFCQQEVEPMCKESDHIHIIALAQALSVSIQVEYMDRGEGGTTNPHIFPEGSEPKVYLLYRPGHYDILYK
How it was run: as §1

OTUD4 = target: T4, OTUD4 (UniProt Q01804)
T4 sequence (whole entry): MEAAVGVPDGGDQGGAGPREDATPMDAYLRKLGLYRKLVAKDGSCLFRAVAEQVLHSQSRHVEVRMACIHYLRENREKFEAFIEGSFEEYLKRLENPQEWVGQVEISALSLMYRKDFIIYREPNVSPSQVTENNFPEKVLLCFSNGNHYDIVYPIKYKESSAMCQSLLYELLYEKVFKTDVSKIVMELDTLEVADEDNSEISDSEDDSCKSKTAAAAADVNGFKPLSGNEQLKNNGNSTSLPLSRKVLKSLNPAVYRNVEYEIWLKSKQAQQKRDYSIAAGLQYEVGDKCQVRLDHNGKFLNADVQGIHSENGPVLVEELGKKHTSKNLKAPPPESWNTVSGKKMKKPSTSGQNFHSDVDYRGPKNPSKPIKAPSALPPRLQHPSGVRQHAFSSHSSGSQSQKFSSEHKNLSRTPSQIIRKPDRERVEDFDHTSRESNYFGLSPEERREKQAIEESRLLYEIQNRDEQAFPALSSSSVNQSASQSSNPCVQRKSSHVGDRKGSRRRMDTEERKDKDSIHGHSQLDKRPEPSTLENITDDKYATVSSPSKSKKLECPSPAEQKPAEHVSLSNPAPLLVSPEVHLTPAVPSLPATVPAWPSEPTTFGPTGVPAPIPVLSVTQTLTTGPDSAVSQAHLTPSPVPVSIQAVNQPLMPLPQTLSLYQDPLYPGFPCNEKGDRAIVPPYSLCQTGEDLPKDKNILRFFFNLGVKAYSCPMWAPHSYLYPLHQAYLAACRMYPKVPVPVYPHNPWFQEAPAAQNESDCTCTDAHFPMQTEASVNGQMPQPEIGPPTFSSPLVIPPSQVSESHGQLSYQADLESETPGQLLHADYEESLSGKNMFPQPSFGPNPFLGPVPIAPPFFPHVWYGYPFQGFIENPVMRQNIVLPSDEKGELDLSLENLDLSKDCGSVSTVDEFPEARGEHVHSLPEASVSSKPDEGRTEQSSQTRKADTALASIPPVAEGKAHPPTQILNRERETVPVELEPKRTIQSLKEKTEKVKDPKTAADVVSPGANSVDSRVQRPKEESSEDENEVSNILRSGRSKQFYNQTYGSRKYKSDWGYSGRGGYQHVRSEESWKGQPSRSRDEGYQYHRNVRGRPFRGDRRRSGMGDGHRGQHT
How it was run: as §1

OTUD5 = target: T5, OTUD5 (UniProt Q96G74)
T5 sequence (whole entry): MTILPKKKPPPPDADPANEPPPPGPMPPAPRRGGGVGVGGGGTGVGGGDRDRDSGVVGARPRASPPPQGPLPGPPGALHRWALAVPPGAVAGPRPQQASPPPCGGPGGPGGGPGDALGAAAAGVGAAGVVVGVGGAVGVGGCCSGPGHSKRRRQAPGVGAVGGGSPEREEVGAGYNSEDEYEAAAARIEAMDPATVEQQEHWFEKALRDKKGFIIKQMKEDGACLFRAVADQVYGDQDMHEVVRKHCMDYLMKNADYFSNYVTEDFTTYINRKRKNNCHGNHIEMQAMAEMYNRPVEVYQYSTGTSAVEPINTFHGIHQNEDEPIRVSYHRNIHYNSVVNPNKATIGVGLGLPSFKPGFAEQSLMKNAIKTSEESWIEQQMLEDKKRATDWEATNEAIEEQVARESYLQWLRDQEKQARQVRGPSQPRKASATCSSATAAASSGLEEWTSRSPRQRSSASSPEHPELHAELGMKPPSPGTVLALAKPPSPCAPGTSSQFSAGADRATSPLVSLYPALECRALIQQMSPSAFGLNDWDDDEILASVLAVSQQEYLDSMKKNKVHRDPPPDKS
How it was run: as §1

Cc1ccc2nnc(CNC(=O)CCl)n2c1
log2 ratio of Biotin-Ahx-Ub-VS probe labelling (ALG13): 0.205
log2 ratio of Biotin-Ahx-Ub-VS probe labelling (ATXN3): -0.0879
log2 ratio of Biotin-Ahx-Ub-VS probe labelling (BAP1): -1.05 (active)
log2 ratio of Biotin-Ahx-Ub-VS probe labelling (EIF3F): -0.17
log2 ratio of Biotin-Ahx-Ub-VS probe labelling (EIF3H): 0.00833
log2 ratio of Biotin-Ahx-Ub-VS probe labelling (FAM105A): 0.283
log2 ratio of Biotin-Ahx-Ub-VS probe labelling (OTUB1): 0.0976
log2 ratio of Biotin-Ahx-Ub-VS probe labelling (OTUD4): 0.0524
log2 ratio of Biotin-Ahx-Ub-VS probe labelling (OTUD5): 0.0162
